Screening results deposited in PubChem by several laboratories.
Mtb betalactam: beta-lactam sensitization of Mtb H37Rv. M. tuberculosis H37Rv growth with meropenem, percent inhibition. actives 0.27% (n = 330,000). inhibition, % at 25 µM. AID 434955; call rule not given here;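 note: growth measured after seven days incubation then overnight dye step; 0% = bacteria only wells and 100% = bacteria with antibiotic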
Mtb FBA inh: inhibitors of M. tuberculosis fructose-bisphosphate aldolase; P9WQA3; AID 588726; inhibition, % at 1 µM; purified M. tuberculosis FBA, fluorescence read-out; actives 2.3% (n = 360,000);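 note: 0% = vehicle and 100% = reference inhibitor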
Mtb UGM inh: Mtb UDP-galactopyranose mutase inhibition. AID 504406. inhibition, % at 10 µM. purified UGM, fluorescence polarization probe displacement. actives 0.06% (n = 320,000); in the data active = inhibition above about 10%, passing the limit was not always enough; inconclusive = no clear call, values can overlap the other calls
Target sequence (P9WIQ1 whole entry, looked up): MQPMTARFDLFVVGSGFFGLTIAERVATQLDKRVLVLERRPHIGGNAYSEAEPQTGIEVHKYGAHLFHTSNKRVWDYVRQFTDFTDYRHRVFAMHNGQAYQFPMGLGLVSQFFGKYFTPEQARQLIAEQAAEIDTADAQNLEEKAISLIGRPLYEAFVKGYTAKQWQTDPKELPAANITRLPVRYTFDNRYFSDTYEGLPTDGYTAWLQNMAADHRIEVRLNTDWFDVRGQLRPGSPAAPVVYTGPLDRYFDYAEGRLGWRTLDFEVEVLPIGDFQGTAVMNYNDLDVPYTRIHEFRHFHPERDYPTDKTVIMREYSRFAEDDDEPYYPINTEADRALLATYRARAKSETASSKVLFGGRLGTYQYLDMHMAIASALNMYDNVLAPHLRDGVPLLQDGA
GDH-TPI counter-1: inhibits GDH-TPI coupling enzymes, artifact for Mtb FBA screen; actives 1.2% (n = 360,000); inhibition, % at 4.8 µM; GDH-TPI coupled enzyme counterscreen, NADH absorbance; AID 588335; in the data active = inhibition above about 30%;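 note: 0% = DMSO wells and 100% = wells lacking the enzyme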
Rv3671c protease: inhibits the M. tuberculosis serine protease Rv3671c; P9WHR9; inhibition, % at 5.96 µM; actives 0.048% (n = 320,000); AID 2606; in the data active = inhibition above about 38%;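 note: extracellular domain of Rv3671c used as enzyme; 0% = enzyme with DMSO and 100% = no enzyme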
Mtb FBA inh conf: confirmation of M. tuberculosis fructose-bisphosphate aldolase inhibitors | inhibition, % at 1 µM | shares compounds with Mtb FBA inh | AID 651616 | actives 78% (n = 5,600) | purified M. tuberculosis FBA, fluorescence read-out;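 note: 0% = vehicle wells and 100% = reference inhibitor wells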
GDH-TPI counter-2: counter-screen for M. tuberculosis FBA inhibitors: GDH-TPI coupled enzyme inhibition. shares compounds with Mtb FBA inh. actives 81% (n = 5,600). inhibition, % at 1 µM. GDH-TPI coupled enzyme counterscreen, fluorescence; in the data active = inhibition above about 10%
An asterisk follows results filed as active; u = inconclusive; x = no result given; + = active, no number. Only some compounds are listed: those with a hit (about 3.5% of all), similar ones and a draw of the others. Cut-off read from the data, not from the text of the source, unless noted: active = inhibition above about 27%; inactive = the rest.

SMILES	Mtb betalactam	Mtb FBA inh	Mtb UGM inh	GDH-TPI counter-1	Rv3671c protease	Mtb FBA inh conf	GDH-TPI counter-2
Fc1ccc(-c2nc(-c3cccs3)no2)cc1	-1.5	-1.3	-1.2	9.0	-3.0	x	x
Cc1ccnc(NC(=O)CNC(=O)c2cccs2)c1	-15.8	-0.4	2.1	-0.7	-5.3	x	x
C=CCC(=O)N1CCCC(CCC(=O)NCc2ccccc2F)C1 (stereo not given)	6.2	33.4*	-3.1	-2.5	-6.7	46.4*	46.5*
CCCc1cc(=O)oc2c(C)c(OCC(=O)N3CCC[C@@H]3C(=O)O)ccc12	2.5	43.2*	1.1	18.6	1.4	55.3*	45.4*
Cc1c(Br)c(C(=O)NCc2cc3cc(Cl)ccc3[nH]2)nn1C	19.4	66.3*	-0.6	10.7	-16.3	85.4*	83.7*
O=C(NN1C(=O)/C(=C/c2ccc(O)c([N+](=O)[O-])c2)SC1=S)c1ccccc1Cl	-4.2	-21.4	1.5	5.0	-10.2	x	x
CCOc1ccc(Nc2oc(-c3cccc(Cl)c3)nc2C#N)cc1	71.6	0.4	-1.6	9.9	3.2	x	x
Nc1ncnc(Nc2ccc(S(N)(=O)=O)cc2)n1	4.8	2.5	-2.9	-3.9	x	x	x
COc1ccc(NCc2ccsc2)cc1	-0.8	-1.6	0.6	-6.0	-0.9	x	x
CCOC(=O)C1CCN(C(=O)c2cccs2)CC1	-3.7	-2.7	-1.7	9.5	-7.3	x	x
CCCNC(=S)N1CCN(CC)CC1	-1.0	2.8	-1.8	4.4	5.5	x	x
CCC(C)NC(=O)c1oc2ccc(S(=O)(=O)N3CCC4(CC3)OCCO4)cc2c1C (stereo not given)	-3.9	0.4	-2.3	-10.3	-5.8	x	x
NS(=O)(=O)c1ccc(CCNC(=O)c2ccc3c(c2)N(Cc2ccccc2)CCS3)cc1	-0.7	67.9*	2.5	10.1	-5.3	1.8	-3.9
CCOCCCn1c(SCC(=O)Nc2oc(C)c3c(C)n[nH]c(=O)c23)nc2ccccc2c1=O	x	3.8	x	14.8	x	x	x
COC(=O)C(C)Oc1cc(C)cc2oc(=O)c3c(c12)CCC3 (stereo not given)	3.6	74.0*	-2.9	9.5	-3.1	+	+
O=C(NC1=NCCS1)c1ccc(F)c(S(=O)(=O)N2CCOCC2)c1	3.0	4.0	-0.4	17.2	7.4	x	x
COc1ccc(-c2ccc(C#N)c(SCC(=O)NC3CC3)n2)cc1OC	-2.5	99.2*	0.4	25.0	-5.8	107.9*	110.6*
O=C(O)c1cccc([N+](=O)[O-])c1C(=O)Nc1cccc2ccccc12	1.8	48.3*	-0.2	7.7	-14.7	116.2*	98.6*
CSc1cc(-c2ccc(Cl)cc2)[nH]c(=O)c1C#N	-1.9	13.1	0.6	-1.3	1.3	x	x
Cc1ccc(C(N)=Nc2ccccc2)cc1	-5.8	2.1	0.2	-1.8	-4.6	x	x
Cc1c(C)c2ccc(OCC(=O)N(C)C3CCS(=O)(=O)C3)c(C)c2oc1=O (stereo not given)	-0.7	89.0*	0.0	8.3	-3.5	71.1*	64.5*
O=C(Nc1cccc2ccccc12)N1CCCN(c2c(Cl)cncc2Cl)CC1	x	-17.8	-2.2	-1.5	-11.4	x	x
CCCN1CCN(CCCNC(=O)c2cc3c(=O)[nH]c4ccccc4c3s2)CC1	-6.0	46.8*	1.5	4.7	-1.2	91.1*	76.1*
CC(=O)N1CCC2(CC1)CC(=O)c1cc(OCC(=O)N3CCN(C)CC3)ccc1O2	-6.5	59.5*	-2.4	16.5	1.3	56.1*	46.8*
CCC(=O)Nc1nnc(/C=C/c2ccccc2)s1	4.4	32.7*	-2.6	31.0*	-1.8	123.8*	103.2*
SMILES	Mtb betalactam	Mtb FBA inh	Mtb UGM inh	GDH-TPI counter-1	Rv3671c protease	Mtb FBA inh conf	GDH-TPI counter-2
O=C(NNS(=O)(=O)c1ccc2ccccc2c1)NC1CCCCC1	13.5	-3.5	-1.9	1.5	-2.0	x	x
CCC(NC(=O)C1CCCC1)c1ccccc1 (stereo not given)	-6.5	-0.8	-3.6	-13.0	-2.9	x	x
Cc1c(C)c2c(OCC(=O)NCC(O)c3ccccc3)cc3c(c2oc1=O)CCC(C)(C)O3 (stereo not given)	2.3	19.2	2.3	14.7	-5.2	x	x
COc1cccc(-c2c(-c3cc(OC)cc(OC)c3)n(C)c3ccc(-c4cccc5[nH]ccc45)cc23)c1	7.3	54.1*	0.8	25.2	-4.3	+	+
CC1(C)SC[C@H](C(=O)Nc2cccc(Cl)c2)N1C=O	-6.9	-0.2	0.4	-3.4	-11.4	x	x
Cc1ccc(CN2CC(C(=O)N(C)CC(=O)Nc3cccc(F)c3)CC2=O)cc1 (stereo not given)	-3.6	1.5	1.8	9.9	3.7	x	x
CCN1CCN(c2nc3c(C)cccn3c(=O)c2/C=C(\C#N)C(=O)NCCOC)CC1	-10.1	97.3*	0.6	15.6	0.4	62.7*	44.8*
C=CCSc1nnc(-c2sc(-c3ccccc3)nc2C)n1C	-14.1	63.6*	1.1	12.8	-2.0	2.3	-3.5
COc1ccc(-c2oc3ncnc(N)c3c2-c2ccccc2)cc1	-16.6	27.4*	-2.2	5.3	-2.6	4.8	-1.5
Cc1ccc(S(=O)(=O)NNc2c3ccccc3nc3ccc(Cl)cc23)cc1	x	91.1*	x	10.0	x	41.7*	28.4*
COc1cc(C(=O)NCC(=O)OCC(=O)Nc2ncc(Cl)cc2Cl)cc(OC)c1OC	2.9	0.5	0.8	-6.3	-1.5	x	x
Cc1ccc2[nH]c3c(NCc4ccco4)ncnc3c2c1	51.0	42.3*	-1.4	9.6	-2.6	-1.9	-7.1
CN1CCN(CC(O)COc2ccc(C34CC5CC(CC(C5)C3)C4)cc2)CC1 (stereo not given)	x	0.6	x	0.9	x	x	x
CSc1ccccc1NC(=O)c1cc2c(=O)n3ccccc3nc2s1	6.4	2.0	-0.1	9.1	-4.4	x	x
CC(=O)c1ccc(S(=O)(=O)N2CCCC(N(C)CCc3ccccn3)C2)cc1 (stereo not given)	-6.5	75.7*	-0.8	-0.9	3.5	-2.5	-5.1
CNC(=O)c1ccc(CNC(=O)OCc2ccccc2)cc1	-0.8	7.2	1.8	-11.4	-3.1	x	x
COc1cc(C)cc2oc(=O)c(CC(=O)N3CCN(C(=O)C4COc5ccccc5O4)CC3)c(C)c12 (stereo not given)	37.3	103.9*	-0.7	1.6	-2.5	64.3*	54.2*
O=C(Nc1ccccc1)C1Cc2c(-c3ccc4c(c3)OCO4)ccnc2O1 (stereo not given)	x	46.2*	x	7.1	x	143.3*	145.7*
O=C(O)c1ccc(COc2ccc3c4c(c(=O)oc3c2)CCC4)o1	-6.2	34.1*	1.3	21.9	0.8	95.4*	63.8*
